Measured values from PubChem BioAssay (NCI).
This is part of a sample that, as a whole, favours compounds with a hit. Of some 83,000 tested, about 20% had one in any assay.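 Plates (96-well) were seeded with cells, treated with compound at one concentration, and incubated for 48 hours before percent growth was determined.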 Unmarked numbers belong to inactive results. The source made the active and inactive calls. How the source made its calls: active means growth percent below 10; inactive means the rest.

Experiments:
Assay in all cases: NCI-60 one-dose screen, 48 h (100 = growth as untreated, 0 = no growth, -100 = all killed)
Conditions in all cases: 10 µM unless noted
[1] = test system: NCI-H23 lung
[2] = test system: NCI-H226 lung
[3] = test system: NCI-H322M lung
[4] = test system: HOP-62 NSCLC
[5] = test system: NCI-H460 lung
[6] = test system: HOP-92 NSCLC
[7] = test system: NCI-H522 lung
[8] = test system: A549/ATCC NSCLC
[9] = test system: 786-0 renal
[10] = test system: COLO 205 colon
[11] = test system: DU-145 prostate
[12] = test system: K-562 leukemia
[13] = test system: MALME-3M melanoma
[14] = test system: MDA-MB-231 breast
[15] = test system: RXF 393 renal
[16] = test system: SF-268 CNS
[17] = test system: SF-295 CNS
[18] = test system: SF-539 CNS
[19] = test system: UACC-257 melanoma
[20] = test system: M14 melanoma

SMILES	growth [1]	growth [2]	growth [3] [%]	growth [4] [%]	growth [5]	growth [6]	growth [7]	growth [8]	growth [9]	growth [10]	growth [11]	growth [12]	growth [13]	growth [14]	growth [15]	growth [16]	growth [17]	growth [18]	growth [19]	growth [20]
Cc1cc(C)cc(OCC(=O)O)c1	97%	91.4%	95.9	95.5	110%	109%	93.7%	104%	98.2%	119%	111%	93.3%	92.3%	106%	135%	114%	96.5%	96.2%	100%	
BrCc1cccc(C[P+](c2ccccc2)(c2ccccc2)c2ccccc2)c1	87%	73.7%	89	33.8	48.5%	32%	24.6%	69.4%	98.8%	-35.3% (active)	64.9%	28.8%	38.3%	93.2%	84.4%	56.4%	72.2%	35.4%	14.2%	51.4%
CCCCOC(=O)c1ccccc1O	108%	105%	112	110	113%	111%	125%	113%	109%	115%	120%	131%	104%	104%	161%	117%	110%	106%	99.4%	
Cc1nc(O)cc(=O)[nH]1	108%	111%	99.3	112	104%	76.3%	103%	109%	114%	115%	113%	112%	106%	124%	111%	105%	118%	114%	92.1%	105%
Cc1cccc(-[n+]2noc(N)n2)c1	85.5%	80.8%	87.7	87.3	80.9%	65%	50.9%	102%	93.8%	95.7%	75.4%	20.2%	86.4%	53.7%	99.1%	81.9%	84.5%	91.6%	95.2%	88.4%
C=C1CC2(OC1=O)C(=O)N(C)c1ccc(I)cc12 (stereo not drawn)	-62.6% (active)	-37.3% (active)	50.6	58.9	-57% (active)	-95.7% (active)	-56.9% (active)	-19.3% (active)	-71.5% (active)	-84.2% (active)	-95.2% (active)	-50% (active)	-77.1% (active)	-2.19% (active)	-73.4% (active)	-75% (active)	55.4%	-88.2% (active)	-69.3% (active)	-76.6% (active)
CCOC(=O)/C(C)=C\c1ccc(OC)c(OC)c1	98.1%	100%	101	105	102%	93.6%	107%	101%	95.5%	105%	99.5%	87%	112%	102%	112%	98.3%	100%	101%	108%	
CC(=O)OC/C(C)=C\CC(C)COC(C)=O (stereo not drawn)	112%	103%	102	96.9	102%	69.8%	110%	106%	96.7%	104%	114%	103%	102%	99.7%	97.1%	109%	94.6%	116%	102%	96.4%
O=C(CCl)Nc1ccccc1SCc1cc(Cl)cc2c1OCOC2	82.7%	82.8%	89.7	100	105%	-6.11% (active)	-74.8% (active)	96.5%	99.6%	95.7%	101%	32.1%	-69.1% (active)	88.6%	77.1%	93.8%	94%	93.5%	101%	
Cc1c(-c2ccc(C3CCCCC3)cc2)nc2ccc(F)cc2c1C(=O)O	53.5%	64.1%	56.4	61.7	7.22% (active)	83.3%	38.5%	21.3%	38%	44.2%	39.3%	22.9%	62.1%	62.7%	74.1%	42.8%	2.98% (active)	37.1%	65.2%	
c1ccc(Nc2ccccn2)nc1	95.9%	89%	100	95.9	96.5%	95.8%	88.2%	109%	97.6%	104%	120%	90.5%	83.4%	97.1%	97.9%	102%	99.3%	94.6%	95.3%	
CC1CC(C)S(=O)(=O)C1 (stereo not drawn)	106%	105%	113	115	116%	120%	97.8%	92.6%	107%	108%	104%	92.4%	110%	115%	115%	111%	105%	104%	95.7%	
C=CCC(O)C=C (stereo not drawn)	101%	103%	91.7	109	107%	109%	108%	99.4%	97.5%	106%	111%	91.4%	80.7%	108%	107%	111%	99.6%	104%	93.5%	
Nc1cccc2cccc(O)c12	90.6%	96.1%	79.2	104	86.5%	83.8%	70.5%	106%	108%	102%	99.1%	89.5%	75.2%	65.7%	90.6%	96.1%	93.8%	109%	100%	
Cc1ccc(OC(=O)c2ccccc2)cc1	114%	100%	123	97.7	106%	130%	91.8%	98.7%	112%	96.1%	114%	101%	123%	126%	107%	108%	117%	106%	94.3%	
C/C=C/C1OCC(CC)C(CCC)O1 (stereo not drawn)	113%	111%	111	111	109%	110%	91.1%	88%	111%	114%	115%	89.3%	114%	100%	124%	101%	113%	99.1%	93.5%	104%
O=C(O)Cc1ccccn1	102%	102%	102	109	108%	99.1%	100%	106%	102%	97.8%	111%	108%	85.7%	116%	133%	100%	114%	109%	98.6%	112%

SMILES	growth [1]	growth [2]	growth [3] [%]	growth [4] [%]	growth [5]	growth [6]	growth [7]	growth [8]	growth [9]	growth [10]	growth [11]	growth [12]	growth [13]	growth [14]	growth [15]	growth [16]	growth [17]	growth [18]	growth [19]	growth [20]
CC(=O)C[n+]1ccc(C)cc1Sc1ccccc1C	91%	107%	102	99.1	104%	94.9%	98.1%	112%	93.5%	116%	98.1%	102%	102%	89.3%	134%	93%	96.8%	88.5%	97.8%	
CS(=O)CC(=N\O)/C(CS(C)=O)=N\O (stereo not drawn)	106%	110%	98	102	111%	105%	96%	97.4%	99.2%	106%	102%	106%	97.5%	101%	114%	98.5%	101%	101%	96.3%	
CCOc1ccc(C(=O)NCC(C)C)cc1	107%	104%	101	95.8	103%	103%	97.8%	108%	97.6%	101%	110%	102%	101%	93.2%	108%	102%	99.5%	94.4%	110%	
c1ccc2[nH]c(Cc3nc4ccccc4[nH]3)nc2c1	107%	112%	93.1	99.2	111%	85%	103%	103%	117%	105%	109%	126%	89%	106%	114%	131%	101%	105%	111%	94.3%
O=C(O)Cc1ccc(Cl)cc1	114%	96%	108	86.9	107%	38.8%	101%	120%	93.7%	107%	107%	53.6%	102%	102%	125%	105%	97.5%	99.4%	111%	
C=CC(=O)OC1CCC(C(C)(C)CC)CC1 (stereo not drawn)	108%	106%	110	103	105%	115%	100%	109%	105%	105%	113%	109%	110%	106%	113%	102%	120%	105%	115%	107%
O=C1Nc2ccccc2/C1=C\c1ccccc1O	82.6%	93.2%	80.5	87.9	98.7%	46.6%	61.6%	114%	98.8%	124%	88.6%	73.1%	78%	83.6%	106%	89.7%	96.6%	88.7%	94%	
CC(=O)c1cccc(NS(=O)(=O)c2ccc(C)cc2)c1	83.9%	91%	103	89.9	102%	74.4%	64.4%	100%	89.5%	117%	95.1%	27.4%	96.9%	83.7%	96.3%	89.3%	87.6%	74.6%	86.6%	
C[C@H](CCC[C@H](C)OS(=O)(=O)c1ccccc1)OS(=O)(=O)c1ccccc1	107%	90.4%	96.7	99.9	114%	131%	86.8%	117%	107%	115%	119%	110%	96.9%	103%	142%	105%	102%	91.7%	107%	106%
O=C(O)CCCCCNC(=O)OCc1ccccc1	102%	105%	95.1	101	101%	92.3%	107%	100%	102%	99%	98%	124%	97.2%	102%	119%	100%	99.8%	97.5%	112%	
CCCCNC(=O)c1ccc(OCC)cc1	101%	96%	102	101	103%	93.1%	95.6%	98.6%	98.3%	106%	108%	112%	101%	108%	109%	106%	106%	104%	102%	99.7%
O=S1(=O)c2ccccc2Oc2ccccc21	104%	100%	101	93.4	99%	90.4%	78.2%	95.4%	99.9%	109%	107%	114%	110%	110%	90.7%	107%	91.8%	96.1%	103%	
CCN(CC)CCOC(=O)Nc1c(C(C)C)cccc1C(C)C	109%	104%	93.5	104	128%	117%	92.8%	95.3%	105%	117%	116%	99%	98.2%	104%	107%	106%	102%	96.6%	97.5%	
Cc1cc(C(=O)NN)c(C#N)c(=O)[nH]1	100%	99.1%	110	97	97.2%	87.2%	89.8%	101%	107%	94.1%	106%	116%	103%	106%	99.5%	116%	127%	87.7%	95.4%	
COc1cccc(C(=O)O)c1OC	109%	89.8%	95.6	89.4	101%	92.5%	87.2%	98.1%	96%	101%	111%	107%	103%	99.2%	115%	105%	87.5%	96.4%	97.6%	103%
O=Cc1ccc(Cl)c(Cl)c1	99.1%	98.1%	106	97	107%	68.5%	96.5%	102%	109%	104%	94.8%	104%	98.7%	116%	94.3%	101%	119%	117%	96.4%	
COc1cc(OC)c2cc(C(=O)c3ccc(C#N)cc3)c(=O)oc2c1	96.9%	92.2%	92.3	88.6	107%	107%	93.1%	99%	84%	117%	102%	85.1%	95.7%	79.3%	109%	88.1%	97.2%	82.5%	102%	
